Source: PubChem
An excerpt weighted towards active compounds, which were near 3.3% of everything screened.
Casp6 inh: human caspase-6 inhibitors, primary screen, biochemical, VEID-R110 fluorescence, single point, set 2 | P55212 | purified caspase-6, Z-VEID-R110 cleavage fluorescence | inhibition, % at 12.5 µM | 350,000 compounds, 0.53% hits | AID 686996, 2013;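 active = mean inhibition across replicates at least about 35%, with every replicate also reaching that limit, limit read from the data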;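 also: 0% = median of neutral control wells and 100% = no fluorescence left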
ERAP1 inh: human ERAP1 aminopeptidase inhibitors, primary screen, biochemical, single point, plate reader | Endoplasmic reticulum aminopeptidase 1 (Homo sapiens), Q9NZ08 | recombinant ERAP1, Leu-AMC fluorescence, 60 min | inhibition, % at 10.7 µM | 340,000 compounds, 0.15% hits | AID 652197, 2013;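 active = mean replicate inhibition of at least 30%, or all replicates individually reaching that 30% level; inactive = mean below 30% and not every replicate reaching it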;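 also: 0% = neutral control wells and 100% = L-leucinethiol positive control wells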
SIRT5 inh: SIRT5 desuccinylase inhibitors, primary screen, biochemical, fluorescence imaging, single point, set 5. NAD-dependent protein deacylase sirtuin-5, mitochondrial (Homo sapiens), Q9NXA8. Purified SirT5, succinyl-peptide AMC, trypsin-coupled fluorescence. inhibition, % at 15 µM. 330,000 compounds, 1.1% hits. AID 652115, 2013; in the data active = inhibition above about 15%
FGF22 binding: binders of human FGF22 protein, primary screen, FGF22 synaptogenesis inhibitor project, biophysical, thermal shift, single point. AID 651658, 2012. recombinant FGF22 thermal shift, SYPRO orange fluorescence; percent of sucrose octasulfate shift, DMSO zero. 340,000 compounds, 1.5% hits. Fibroblast growth factor 22 (Homo sapiens), Q9HCT0. activity (Tm shift, normalised), % at 9.99 µM;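 active = mean Tm shift, scaled 0 neutral to 100 positive control, at about 1.3% or above, every replicate too, limit read from the data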
Target sequence (Q9HCT0 whole entry, looked up): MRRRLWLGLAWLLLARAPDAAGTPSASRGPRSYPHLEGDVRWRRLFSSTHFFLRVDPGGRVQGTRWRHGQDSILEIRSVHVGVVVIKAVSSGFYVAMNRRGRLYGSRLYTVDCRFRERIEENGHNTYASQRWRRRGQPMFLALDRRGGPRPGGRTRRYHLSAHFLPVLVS
GSIS activator: GLuc luminescence reporter in INS-1E cells, primary screen for activators of glucose-dependent secretion of insulin. INS-1E GLuc reporter insulin secretion, 2-3 h. activation, % at 16.6 µM. 370,000 compounds, 0.61% hits;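 active = lowest replicate activation of at least 40%, so every replicate reaches that level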;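 also: 0% = median of neutral control wells and 100% = median of IBMX positive control wells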
* hit, by the source's call; . = no result shown.

SMILES	Casp6 inh	ERAP1 inh	SIRT5 inh	FGF22 binding	GSIS activator
CCOC(=O)c1nc(NCc2cccnc2)c2ccccc2n1	.	.	.	.	46*
O=C(/C=C/c1ccccc1)Nc1cccc(S(=O)(=O)Nc2ccccc2F)c1	-4	0	25*	0	-5
CCC(=O)N1CC2(C1)CN(C(=O)Cc1ccccc1)[C@H](CO)c1c2c2ccc(OC)cc2n1C	.	2	.	0	-3
COc1ccc(OC)c(C2=Nn3c(nnc3-c3ccncc3)SC2)c1	-2	-2	-4	0	41*
CN1CCN(c2ccccc2/C=N/NC(=O)c2cccnc2)CC1	2	.	-5	0	9
C[C@@H]1CN([C@H](C)CO)C(=O)c2cc(NC(=O)CCN3CCOCC3)ccc2O[C@@H]1CN(C)Cc1ccc(-c2ccccc2)cc1	2	4	-4	0	10
CCOc1cc(C2C3=C(CCCC3=O)OC3=C2C(=O)CCC3)cc([N+](=O)[O-])c1O	3	3	5	0	58*
C[C@@H]1CCCCO[C@@H](CN(C)C(=O)C2CCCCC2)[C@H](C)CN([C@H](C)CO)C(=O)c2cc(NS(=O)(=O)c3cn(C)cn3)ccc2O1	-3	0	-6	0	6
C[C@@H]1CCCCO[C@@H](CN(C)C(=O)Nc2ccc(C(F)(F)F)cc2)[C@H](C)CN([C@@H](C)CO)C(=O)c2cc(NS(=O)(=O)c3ccc(Cl)cc3)ccc2O1	0	0	19*	0	7
COc1cc(CCC(=O)OCC(=O)Nc2ccc(Br)cc2F)cc(OC)c1OC	1	-2	-5	0	-10
COc1ccc(S(=O)(=O)Nc2ccc3c(c2)C(=O)N([C@H](C)CO)C[C@@H](C)[C@H](CN(C)S(=O)(=O)c2ccccc2)OCCCC[C@H](C)O3)cc1	-2	1	25*	-1	-12
COc1ccc(C(C)=O)cc1CSc1nnc(Nc2c(C)cccc2C)s1	0	2	21*	0	.
Cc1nn(-c2ccc([N+](=O)[O-])cc2)c2c1C(c1ccc(OC(F)F)cc1)N1C(=N2)C(=O)Nc2ccccc21 (configuration not stated)	26	0	-2	43*	9
CO[C@H]1CN(C)C(=O)c2ccc(NC(=O)C3CCCCC3)cc2OC[C@H](C)N(Cc2cccnc2)C[C@H]1C	-2	-2	4	0	-4
CSc1nc2c(c(=O)[nH]1)C(c1ccc(Br)cc1)CC(=O)N2 (configuration not stated)	-4	1	15	1	8
CC(C)NC(=O)Nc1ccc2c(c1)C(=O)N([C@H](C)CO)C[C@H](C)[C@H](CN(C)C(=O)Cc1ccccc1)OCCCC[C@H](C)O2	-2	0	19*	0	10
COc1ccc(S(=O)(=O)Nc2ccc3c(c2)CC(=O)N([C@H](C)CO)C[C@H](C)[C@@H](CN(C)CC2CCCCC2)O3)cc1	1	0	24*	0	-4
CCCC#Cc1ccc2c(c1)O[C@H](CN(C)C(=O)Nc1ccc(OC)cc1)[C@H](C)CN([C@H](C)CO)S2(=O)=O	-3	-1	4	0	-28
Cc1nn(CCc2nn[nH]n2)c2nc(-c3ccccc3)cc(C(F)(F)F)c12	3	-1	-7	1	17
Cc1cc2c(Nc3ccccc3)ncnc2s1	-5	2	16*	0	6
C[C@H]1CN([C@@H](C)CO)C(=O)c2cc(NC(=O)Nc3cccc4ccccc34)ccc2O[C@@H]1CN(C)C(=O)Nc1ccc(C(F)(F)F)cc1	-2	5	10	1	3
C[C@@H]1CN([C@@H](C)CO)C(=O)c2cccc(NC(=O)Nc3ccc4c(c3)OCO4)c2O[C@@H]1CN(C)C(=O)Nc1cccc2ccccc12	0	2	4	0	-10
C[C@@H]1CN([C@@H](C)CO)C(=O)Cc2cc(NC(=O)Cc3ccccc3)ccc2O[C@H]1CN(C)Cc1ccc(C(F)(F)F)cc1	1	4	13	0	-41
COc1cc(C(=O)N=c2sccn2C)c([N+](=O)[O-])cc1OC	1	45*	-6	0	25
COc1ccc(CN2CCN(C(=O)c3cccc4ccccc34)CC2)c(OC)c1OC	11	1	15*	0	.
COc1ccc(C2=NN(C(=O)c3ccccc3)C(c3ccc(OC)c(OC)c3)C2)cc1OC (configuration not stated)	4	1	1	0	18
Cc1cccc(OCC(=O)NCC(=O)N/N=C/c2ccccc2)c1	-3	-4	-8	43*	7
CCCCC(=O)N(C)c1c(CC)nc2c(OCc3ccc(C(F)(F)F)cc3)cccn12	1	-3	2	0	53*
O=C(C1CCC1)N1CCN(c2ccc(C(F)(F)F)cc2[N+](=O)[O-])CC1	3	0	2	0	-9
O=C(C[C@H]1C[C@H]2c3cc(NC(=O)CC4CC4)ccc3O[C@H]2[C@@H](CO)O1)NCc1cc(F)ccc1F	-3	-2	-3	0	11
